# Measurements reported in the supplement of paper PMC4466140.
# Target: AgAbp1
# Assay: SPOT peptide array binding signal intensity (averaged, normalized) (arbitrary units (background-subtracted, floor 0; scale differs between SH3 domains)); higher = stronger binding of the SH3 domain to the peptide
# Protocol: (§1)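 GST-tagged SH3 domains from S. cerevisiae (Sc), A. gossypii (Ag), C. albicans (Ca) and S. pombe (Sp) were incubated at 10 ug/ml overnight at 4 C on cellulose SPOT membranes carrying 292 synthetic 15-mer peptides mined from the S. cerevisiae proteome (cysteines replaced by serines). Binding was detected with anti-GST antibody, HRP secondary and chemiluminescence, quantified with Genespotter, and reported as normalized spot intensities averaged over biological replicates.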
row,Binder,SPOT peptide array binding signal intensity
1,RPVPPPPPMRTTTEG,18

# Target: AgBbc1
# Assay: as above
# Protocol: as §1
row,Binder,SPOT peptide array binding signal intensity
1,RPVPPPPPMRTTTEG,814

# Target: AgBem1-D1
# Assay: as above
# Protocol: as §1
row,Binder,SPOT peptide array binding signal intensity
1,RPVPPPPPMRTTTEG,201

# Target: AgBzz1-D1
# Assay: as above
# Protocol: as §1
row,Binder,SPOT peptide array binding signal intensity
1,RPVPPPPPMRTTTEG,156

# Target: AgBzz1-D2
# Assay: as above
# Protocol: as §1
row,Binder,SPOT peptide array binding signal intensity
1,RPVPPPPPMRTTTEG,14.5

# Target: AgCyk3
# Assay: as above
# Protocol: as §1
row,Binder,SPOT peptide array binding signal intensity
1,RPVPPPPPMRTTTEG,14

# Target: AgFus1
# Assay: as above
# Protocol: as §1
row,Binder,SPOT peptide array binding signal intensity
1,RPVPPPPPMRTTTEG,63

# Target: AgHof1
# Assay: as above
# Protocol: as §1
row,Binder,SPOT peptide array binding signal intensity
1,RPVPPPPPMRTTTEG,61.8

# Target: AgHse1
# Assay: as above
# Protocol: as §1
row,Binder,SPOT peptide array binding signal intensity
1,RPVPPPPPMRTTTEG,144

# Target: AgLsb1
# Assay: as above
# Protocol: as §1
row,Binder,SPOT peptide array binding signal intensity
1,RPVPPPPPMRTTTEG,303

# Target: AgLsb4
# Assay: as above
# Protocol: as §1
row,Binder,SPOT peptide array binding signal intensity
1,RPVPPPPPMRTTTEG,1760

# Target: AgMyo5
# Assay: as above
# Protocol: as §1
row,Binder,SPOT peptide array binding signal intensity
1,RPVPPPPPMRTTTEG,41.2

# Target: AgNbp2
# Assay: as above
# Protocol: as §1
row,Binder,SPOT peptide array binding signal intensity
1,RPVPPPPPMRTTTEG,3100

# Target: AgRvs167
# Assay: as above
# Protocol: as §1
row,Binder,SPOT peptide array binding signal intensity
1,RPVPPPPPMRTTTEG,1050

# Target: AgSho1
# Assay: as above
# Protocol: as §1
row,Binder,SPOT peptide array binding signal intensity
1,RPVPPPPPMRTTTEG,136

# Target: AgSla1-D1-D2
# Assay: as above
# Protocol: as §1
row,Binder,SPOT peptide array binding signal intensity
1,RPVPPPPPMRTTTEG,1

# Target: AgSla1-D3
# Assay: as above
# Protocol: as §1
row,Binder,SPOT peptide array binding signal intensity
1,RPVPPPPPMRTTTEG,108

# Target: CaAbp1-D1
# Assay: as above
# Protocol: as §1
row,Binder,SPOT peptide array binding signal intensity
1,RPVPPPPPMRTTTEG,364

# Target: CaAbp1-D2
# Assay: as above
# Protocol: as §1
row,Binder,SPOT peptide array binding signal intensity
1,RPVPPPPPMRTTTEG,60.5

# Target: CaBbc1
# Assay: as above
# Protocol: as §1
row,Binder,SPOT peptide array binding signal intensity
1,RPVPPPPPMRTTTEG,553

# Target: CaBem1-D1
# Assay: as above
# Protocol: as §1
row,Binder,SPOT peptide array binding signal intensity
1,RPVPPPPPMRTTTEG,166

# Target: CaBzz1-D1
# Assay: as above
# Protocol: as §1
row,Binder,SPOT peptide array binding signal intensity
1,RPVPPPPPMRTTTEG,3990

# Target: CaBzz1-D2
# Assay: as above
# Protocol: as §1
row,Binder,SPOT peptide array binding signal intensity
1,RPVPPPPPMRTTTEG,1260

# Target: CaCyk3
# Assay: as above
# Protocol: as §1
row,Binder,SPOT peptide array binding signal intensity
1,RPVPPPPPMRTTTEG,387

# Target: CaFus1
# Assay: as above
# Protocol: as §1
row,Binder,SPOT peptide array binding signal intensity
1,RPVPPPPPMRTTTEG,548

# Target: CaHof1
# Assay: as above
# Protocol: as §1
row,Binder,SPOT peptide array binding signal intensity
1,RPVPPPPPMRTTTEG,40

# Target: CaHse1
# Assay: as above
# Protocol: as §1
row,Binder,SPOT peptide array binding signal intensity
1,RPVPPPPPMRTTTEG,405

# Target: CaLsb1
# Assay: as above
# Protocol: as §1
row,Binder,SPOT peptide array binding signal intensity
1,RPVPPPPPMRTTTEG,1

# Target: CaLsb4
# Assay: as above
# Protocol: as §1
row,Binder,SPOT peptide array binding signal intensity
1,RPVPPPPPMRTTTEG,2480

# Target: CaMyo5
# Assay: as above
# Protocol: as §1
row,Binder,SPOT peptide array binding signal intensity
1,RPVPPPPPMRTTTEG,54

# Target: CaNbp2
# Assay: as above
# Protocol: as §1
row,Binder,SPOT peptide array binding signal intensity
1,RPVPPPPPMRTTTEG,1490

# Target: CaRvs167
# Assay: as above
# Protocol: as §1
row,Binder,SPOT peptide array binding signal intensity
1,RPVPPPPPMRTTTEG,1460

# Target: CaRvs167-3
# Assay: as above
# Protocol: as §1
row,Binder,SPOT peptide array binding signal intensity
1,RPVPPPPPMRTTTEG,0.75

# Target: CaSho1
# Assay: as above
# Protocol: as §1
row,Binder,SPOT peptide array binding signal intensity
1,RPVPPPPPMRTTTEG,650

# Target: CaSla1-D1-D2
# Assay: as above
# Protocol: as §1
row,Binder,SPOT peptide array binding signal intensity
1,RPVPPPPPMRTTTEG,1590

# Target: CaSla1-D3
# Assay: as above
# Protocol: as §1
row,Binder,SPOT peptide array binding signal intensity
1,RPVPPPPPMRTTTEG,928

# Target: ScAbp1
# Assay: as above
# Protocol: as §1
row,Binder,SPOT peptide array binding signal intensity
1,RPVPPPPPMRTTTEG,21

# Target: ScBbc1
# Assay: as above
# Protocol: as §1
row,Binder,SPOT peptide array binding signal intensity
1,RPVPPPPPMRTTTEG,64.8

# Target: ScBem1-D1
# Assay: as above
# Protocol: as §1
row,Binder,SPOT peptide array binding signal intensity
1,RPVPPPPPMRTTTEG,≤ 0

# Target: ScBzz1-D1
# Assay: as above
# Protocol: as §1
row,Binder,SPOT peptide array binding signal intensity
1,RPVPPPPPMRTTTEG,177

# Target: ScBzz1-D2
# Assay: as above
# Protocol: as §1
row,Binder,SPOT peptide array binding signal intensity
1,RPVPPPPPMRTTTEG,14.5

# Target: ScCyk3
# Assay: as above
# Protocol: as §1
row,Binder,SPOT peptide array binding signal intensity
1,RPVPPPPPMRTTTEG,8.5

# Target: ScFus1
# Assay: as above
# Protocol: as §1
row,Binder,SPOT peptide array binding signal intensity
1,RPVPPPPPMRTTTEG,180

# Target: ScHof1
# Assay: as above
# Protocol: as §1
row,Binder,SPOT peptide array binding signal intensity
1,RPVPPPPPMRTTTEG,46.2

# Target: ScHse1
# Assay: as above
# Protocol: as §1
row,Binder,SPOT peptide array binding signal intensity
1,RPVPPPPPMRTTTEG,63

# Target: ScLsb1
# Assay: as above
# Protocol: as §1
row,Binder,SPOT peptide array binding signal intensity
1,RPVPPPPPMRTTTEG,180

# Target: ScLsb2
# Assay: as above
# Protocol: as §1
row,Binder,SPOT peptide array binding signal intensity
1,RPVPPPPPMRTTTEG,434

# Target: ScLsb3
# Assay: as above
# Protocol: as §1
row,Binder,SPOT peptide array binding signal intensity
1,RPVPPPPPMRTTTEG,4080

# Target: ScLsb4
# Assay: as above
# Protocol: as §1
row,Binder,SPOT peptide array binding signal intensity
1,RPVPPPPPMRTTTEG,3130

# Target: ScMyo3
# Assay: as above
# Protocol: as §1
row,Binder,SPOT peptide array binding signal intensity
1,RPVPPPPPMRTTTEG,569

# Target: ScMyo5
# Assay: as above
# Protocol: as §1
row,Binder,SPOT peptide array binding signal intensity
1,RPVPPPPPMRTTTEG,239

# Target: ScNbp2
# Assay: as above
# Protocol: as §1
row,Binder,SPOT peptide array binding signal intensity
1,RPVPPPPPMRTTTEG,4580

# Target: ScPex13
# Assay: as above
# Protocol: as §1
row,Binder,SPOT peptide array binding signal intensity
1,RPVPPPPPMRTTTEG,1500

# Target: ScRvs167
# Assay: as above
# Protocol: as §1
row,Binder,SPOT peptide array binding signal intensity
1,RPVPPPPPMRTTTEG,3300

# Target: ScSho1
# Assay: as above
# Protocol: as §1
row,Binder,SPOT peptide array binding signal intensity
1,RPVPPPPPMRTTTEG,616

# Target: ScSla1-D1-D2
# Assay: as above
# Protocol: as §1
row,Binder,SPOT peptide array binding signal intensity
1,RPVPPPPPMRTTTEG,1870

# Target: ScSla1-D3
# Assay: as above
# Protocol: as §1
row,Binder,SPOT peptide array binding signal intensity
1,RPVPPPPPMRTTTEG,222

# Target: SpAbp1-D1
# Assay: as above
# Protocol: as §1
row,Binder,SPOT peptide array binding signal intensity
1,RPVPPPPPMRTTTEG,95.5

# Target: SpBbc1
# Assay: as above
# Protocol: as §1
row,Binder,SPOT peptide array binding signal intensity
1,RPVPPPPPMRTTTEG,40.5

# Target: SpBzz1-D1
# Assay: as above
# Protocol: as §1
row,Binder,SPOT peptide array binding signal intensity
1,RPVPPPPPMRTTTEG,1370

# Target: SpBzz1-D2
# Assay: as above
# Protocol: as §1
row,Binder,SPOT peptide array binding signal intensity
1,RPVPPPPPMRTTTEG,88

# Target: SpCyk3
# Assay: as above
# Protocol: as §1
row,Binder,SPOT peptide array binding signal intensity
1,RPVPPPPPMRTTTEG,112

# Target: SpHof1
# Assay: as above
# Protocol: as §1
row,Binder,SPOT peptide array binding signal intensity
1,RPVPPPPPMRTTTEG,111

# Target: SpHof1-2
# Assay: as above
# Protocol: as §1
row,Binder,SPOT peptide array binding signal intensity
1,RPVPPPPPMRTTTEG,110

# Target: SpHof1-3
# Assay: as above
# Protocol: as §1
row,Binder,SPOT peptide array binding signal intensity
1,RPVPPPPPMRTTTEG,966

# Target: SpHse1
# Assay: as above
# Protocol: as §1
row,Binder,SPOT peptide array binding signal intensity
1,RPVPPPPPMRTTTEG,147

# Target: SpLsb1
# Assay: as above
# Protocol: as §1
row,Binder,SPOT peptide array binding signal intensity
1,RPVPPPPPMRTTTEG,161

# Target: SpLsb4
# Assay: as above
# Protocol: as §1
row,Binder,SPOT peptide array binding signal intensity
1,RPVPPPPPMRTTTEG,4570

# Target: SpMyo1
# Assay: as above
# Protocol: as §1
row,Binder,SPOT peptide array binding signal intensity
1,RPVPPPPPMRTTTEG,333

# Target: SpNbp2
# Assay: as above
# Protocol: as §1
row,Binder,SPOT peptide array binding signal intensity
1,RPVPPPPPMRTTTEG,191

# Target: SpPex13
# Assay: as above
# Protocol: as §1
row,Binder,SPOT peptide array binding signal intensity
1,RPVPPPPPMRTTTEG,150

# Target: SpRvs167
# Assay: as above
# Protocol: as §1
row,Binder,SPOT peptide array binding signal intensity
1,RPVPPPPPMRTTTEG,2150

# Target: SpSla1-D1-D2
# Assay: as above
# Protocol: as §1
row,Binder,SPOT peptide array binding signal intensity
1,RPVPPPPPMRTTTEG,86

# Target: SpSla1-D3
# Assay: as above
# Protocol: as §1
row,Binder,SPOT peptide array binding signal intensity
1,RPVPPPPPMRTTTEG,33.5
